According to PubChem BioAssay (NCATS):
Inconclusive results are not listed. The source made the active and inactive calls. Calls follow the shape of the dose curve; as a rule, active = well fitted curve in the direction sought with a large enough effect; inconclusive = small, poorly fitted or top-dose-only effect, or another doubt; inactive = no such curve, though single readings can be large; an effect the other way counts as inactive or inconclusive.

Columns and labels:
[1] = molecular target: Rap guanine nucleotide exchange factor 3 (Homo sapiens) (UniProt O95398); test: Confirmatory qHTS for agonist of cAMP-regulated guanine nucleotide exchange factor 3 (EPAC1) (AID 1645881);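 also: EPAC1 catalysed release of BODIPY-GDP from Rap1B seen as fluorescence loss; 100% = effect of cAMP agonist control; nearly all actives have a fitted effect of over 75% in size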
Chain of Rap guanine nucleotide exchange factor 3 (Homo sapiens) (O95398 whole entry, looked up): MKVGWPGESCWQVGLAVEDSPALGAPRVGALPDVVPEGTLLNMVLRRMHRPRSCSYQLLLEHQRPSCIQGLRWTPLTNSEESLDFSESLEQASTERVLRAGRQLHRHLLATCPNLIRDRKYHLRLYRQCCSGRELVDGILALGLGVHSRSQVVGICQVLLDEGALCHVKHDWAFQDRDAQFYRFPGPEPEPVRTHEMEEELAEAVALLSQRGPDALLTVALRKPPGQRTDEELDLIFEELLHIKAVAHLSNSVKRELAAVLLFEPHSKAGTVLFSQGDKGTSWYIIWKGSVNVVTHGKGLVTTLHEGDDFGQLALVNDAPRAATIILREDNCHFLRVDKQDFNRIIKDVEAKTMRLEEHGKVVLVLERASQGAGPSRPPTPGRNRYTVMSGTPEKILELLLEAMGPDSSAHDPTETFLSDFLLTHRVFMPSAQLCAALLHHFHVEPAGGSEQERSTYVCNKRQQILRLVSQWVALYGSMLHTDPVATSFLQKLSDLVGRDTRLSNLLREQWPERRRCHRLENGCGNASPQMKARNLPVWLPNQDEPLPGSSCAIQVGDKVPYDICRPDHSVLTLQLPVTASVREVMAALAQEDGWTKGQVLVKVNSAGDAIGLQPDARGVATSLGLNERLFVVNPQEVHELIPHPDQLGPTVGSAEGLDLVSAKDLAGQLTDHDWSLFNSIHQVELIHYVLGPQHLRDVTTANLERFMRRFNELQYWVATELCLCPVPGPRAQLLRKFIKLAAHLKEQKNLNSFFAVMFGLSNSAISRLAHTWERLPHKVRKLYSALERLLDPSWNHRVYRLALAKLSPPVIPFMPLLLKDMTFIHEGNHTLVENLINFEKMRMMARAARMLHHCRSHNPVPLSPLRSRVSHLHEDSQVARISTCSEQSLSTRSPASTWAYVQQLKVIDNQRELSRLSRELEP

[2] = molecular target: Rap guanine nucleotide exchange factor 4 (Homo sapiens) (UniProt Q8WZA2); test: Confirmatory qHTS for agonist of cAMP-regulated guanine nucleotide exchange factor 4 (EPAC2) (AID 1645884);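 also: nucleotide exchange releases bodipy-GDP from Rap1 and this lowers its fluorescence; % is scaled to controls: 0 for no effect and ±100 for the full control effect; nearly all actives have a fitted effect of over 65% in size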
Chain of Rap guanine nucleotide exchange factor 4 (Homo sapiens) (Q8WZA2 whole entry, looked up): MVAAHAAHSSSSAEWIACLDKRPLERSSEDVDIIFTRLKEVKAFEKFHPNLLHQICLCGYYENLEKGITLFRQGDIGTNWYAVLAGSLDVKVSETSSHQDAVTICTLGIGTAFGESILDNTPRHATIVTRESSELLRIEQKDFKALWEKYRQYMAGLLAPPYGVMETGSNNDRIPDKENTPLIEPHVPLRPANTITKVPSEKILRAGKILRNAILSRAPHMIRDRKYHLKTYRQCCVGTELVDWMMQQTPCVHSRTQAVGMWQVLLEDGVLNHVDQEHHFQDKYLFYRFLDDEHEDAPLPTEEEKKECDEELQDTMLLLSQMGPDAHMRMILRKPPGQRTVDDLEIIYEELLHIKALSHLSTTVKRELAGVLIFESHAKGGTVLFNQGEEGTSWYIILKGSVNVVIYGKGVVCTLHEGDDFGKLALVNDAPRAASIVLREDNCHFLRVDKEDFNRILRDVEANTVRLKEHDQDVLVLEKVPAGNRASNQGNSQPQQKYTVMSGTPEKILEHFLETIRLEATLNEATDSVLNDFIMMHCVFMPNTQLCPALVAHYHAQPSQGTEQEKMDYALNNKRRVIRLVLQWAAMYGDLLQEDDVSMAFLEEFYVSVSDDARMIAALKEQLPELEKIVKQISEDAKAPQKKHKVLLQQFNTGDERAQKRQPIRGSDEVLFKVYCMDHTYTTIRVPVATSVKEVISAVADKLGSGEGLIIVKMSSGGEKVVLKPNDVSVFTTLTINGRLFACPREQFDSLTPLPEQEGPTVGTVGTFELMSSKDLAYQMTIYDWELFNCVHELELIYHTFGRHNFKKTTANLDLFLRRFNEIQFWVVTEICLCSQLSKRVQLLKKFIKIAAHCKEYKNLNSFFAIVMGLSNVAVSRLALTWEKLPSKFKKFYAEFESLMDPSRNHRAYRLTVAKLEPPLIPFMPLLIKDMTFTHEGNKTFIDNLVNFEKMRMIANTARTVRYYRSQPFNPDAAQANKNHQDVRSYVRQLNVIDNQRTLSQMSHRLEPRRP

[3] = molecular target: Rap guanine nucleotide exchange factor 4 (Homo sapiens) (UniProt Q8WZA2); test: Confirmatory qHTS for antagonist of cAMP-regulated guanine nucleotide exchange factor 4 (EPAC2) (AID 1645885); also: nearly all actives have a fitted effect of over 25% in size; as to activity change, negative = inhibition: % is scaled to controls: 0 for no effect and ±100 for the full control effect
[4] = molecular target: Rap guanine nucleotide exchange factor 3 (Homo sapiens) (UniProt O95398); test: Counterscreen qHTS for antagonist of cAMP-regulated guanine nucleotide exchange factor 3 (EPAC1) (AID 1645888);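 also: fluorescence loss as bound BODIPY-GDP is released from Rap1B; % of control where 0% means no effect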
In short: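 Measured: fluorescence of BODIPY-GDP bound to Rap1B, which falls as exchange proceeds. Conditions include 50 uM competing GDP, 5 and 30 min reads, and a later cAMP challenge for antagonist detection.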

CCC1=NN2C(=N)/C(=C/c3ccc(OS(=O)(=O)c4ccccc4)cc3)C(=O)N=C2S1
inactive: Potency [1] | Potency [2] | Potency [3] | Potency [4]

O=C(NCc1ccc2c(c1)CCN2C(=O)c1ccccc1)Nc1cccc(C(F)(F)F)c1
inactive: Potency [1] | Potency [2] | Potency [3] | Potency [4]

Cc1ccc(C(=O)c2cn(Cc3cccc(C)c3)c3nc(C)ccc3c2=O)cc1
inactive: Potency [1] | Potency [2] | Potency [3] | Potency [4]

CCOc1cccc(CNc2ccc(O)cc2)c1OCc1ccc(Cl)cc1Cl
inactive: Potency [1] | Potency [2] | Potency [3] | Potency [4]

Cc1cccc(N2CCN(C(=O)c3[nH]c(C(F)(F)F)nc3-c3ccccc3)CC2)c1C
inactive: Potency [1] | Potency [2] | Potency [3] | Potency [4]

CC(c1ccccc1)n1cc2c(c1-c1ccccc1Br)c(=O)n(C)c(=O)n2C (stereo unspecified)
inactive: Potency [1] | Potency [2] | Potency [3] | Potency [4]

O=C(/C=C/c1ccco1)Nc1cccc2cccnc12
inactive: Potency [1] | activation [2] 3.39% [at 17.1 µM, percent relative to cAMP agonist control] | Potency [3] | activity change, negative = inhibition [4] 21.3% [at 30.8 µM]

COc1ccc(OC)c(Nc2cc3ccccc3c(=O)[nH]2)c1
inactive: Potency [1] | Potency [2] | Potency [3] | Potency [4]

O=C(c1ccc(Br)cc1)C(CN1CCOCC1)c1ccccc1 (stereo unspecified)
inactive: Potency [1] | activation [2] 8.74% [at 17.1 µM, percent relative to cAMP agonist control] | Potency [3] | activity change, negative = inhibition [4] 16% [at 30.8 µM]

CCC(CO)n1c(SCc2cc([N+](=O)[O-])cc3c2OCOC3)nc2ccccc2c1=O (stereo unspecified)
inactive: Potency [1] | activation [2] 10.3% [at 17.1 µM, percent relative to cAMP agonist control] | Potency [3] | activity change, negative = inhibition [4] 19.8% [at 30.8 µM]

CCOC(=O)c1c(NC(=O)CSc2nnnn2-c2ccccc2OCC)sc2c1CC(C)(C)NC2(C)C
inactive: Potency [1] | activation [2] 5.6% [at 17.1 µM, percent relative to cAMP agonist control] | Potency [3] | activity change, negative = inhibition [4] -5.37% [at 30.8 µM]

COc1cc(/C=C2\SC(=O)N(c3cccc(Cl)c3)C2=O)cc([N+](=O)[O-])c1O
inactive: Potency [1] | Potency [2] | Potency [3] | Potency [4]

COc1ccc(Oc2cn[nH]c2-c2ccc(OC)cc2O)cc1
inactive: Potency [1] | activation [2] 9.65% [at 17.1 µM, percent relative to cAMP agonist control] | Potency [3] | activity change, negative = inhibition [4] -4.7% [at 30.8 µM]

O=C(CSc1ccc2ccccc2c1)Nc1ccc(S(=O)(=O)Nc2nccs2)cc1
inactive: Potency [1] | activation [2] 0.22% [at 17.1 µM, percent relative to cAMP agonist control] | Potency [3] | activity change, negative = inhibition [4] -0.461% [at 30.8 µM]

O=C1Cc2ccccc2C(=O)N1CCc1ccccc1
inactive: Potency [1] | Potency [2] | Potency [3] | Potency [4]

CC(C)(C)C1CCc2c(sc3nc(SCC(=O)O)nc(N)c23)C1 (stereo unspecified)
inactive: Potency [1] | activation [2] 8.5% [at 17.1 µM, percent relative to cAMP agonist control] | Potency [3] | activity change, negative = inhibition [4] -1.53% [at 30.8 µM]

C[C@H]1CN([C@@H](C)CO)S(=O)(=O)c2ccc(Br)cc2O[C@@H]1CN(C)Cc1cccc(F)c1
inactive: Potency [1] | activation [2] 15% [at 17.1 µM, percent relative to cAMP agonist control] | Potency [3] | activity change, negative = inhibition [4] -8.18% [at 30.8 µM]

Cc1ccc(-n2c(CCC(=O)O)ccc2-c2cccs2)cc1Cl
inactive: Potency [1] | Potency [2] | outcome [3] inactive [at 12.7 µM] | Potency [4]

CCCN1CCN(c2ncnc3sc(C(=O)Nc4ccc(OC(F)(F)F)cc4)c(C)c23)CC1
inactive: Potency [1] | Potency [2] | Potency [3] | Potency [4]

C/C(=N\NC(=O)c1ccc(O)cc1)c1cccc(NC(=O)c2ccc(Cl)cc2)c1
inactive: Potency [1] | Potency [2] | Potency [3] | Potency [4]

Cc1ccc(C(=O)Nc2cccc(-c3ccc(N4CCOCC4)nn3)c2)cc1C
inactive: Potency [1] | Potency [2] | Potency [3] | Potency [4]

CCn1c(=O)c(C(=O)Nc2ccccc2S(N)(=O)=O)c(O)c2ccccc21
inactive: Potency [1] | Potency [2] | Potency [3] | Potency [4]

CCOC(=O)C1=CCN(S(=O)(=O)c2ccccc2Cl)C1c1ccc(Cl)c(Cl)c1 (stereo unspecified)
inactive: Potency [1] | activation [2] 4.1% [at 17.1 µM, percent relative to cAMP agonist control] | Potency [3] | activity change, negative = inhibition [4] -3.01% [at 30.8 µM]

O=C(CSc1nc(O)cc(=O)n1-c1ccccc1)Nc1ccc2c3c(cccc13)CC2
inactive: Potency [1] | activation [2] 0% [at 17.1 µM, percent relative to cAMP agonist control] | Potency [3] | activity change, negative = inhibition [4] -9.82% [at 30.8 µM]

CCc1nc2c(OCC3CCCCC3)cccn2c1N(C)C(=O)c1ccc(C)cc1
inactive: Potency [1] | Potency [2] | Potency [3] | Potency [4]

Cc1ccc(CNc2nc(NCc3ccccc3)nc3ccsc23)c(C)c1
inactive: Potency [1] | Potency [2] | Potency [3] | Potency [4]

Cc1cc(CSc2ccc(Cl)cc2)ccc1N
inactive: Potency [1] | Potency [2] | Potency [3] | Potency [4]

O=C1CCCC2=C1C(c1ccc(O)c(O)c1)Nc1ccc3ccccc3c12 (stereo unspecified)
inactive: Potency [1] | Potency [2] | Potency [3] | Potency [4]

COC(=O)[C@]12CCCCC=C1N(CCC1=CCCCC1)C(=O)[C@H](CC(=O)NCc1cccc(C(F)(F)F)c1)C2
inactive: Potency [1] | activation [2] 0% [at 17.1 µM, percent relative to cAMP agonist control] | Potency [3] | activity change, negative = inhibition [4] -9.47% [at 30.8 µM]

CCOc1ccc(S(=O)(=O)Nc2ccc(F)cc2)c(C)c1C
inactive: Potency [1] | Potency [2] | Potency [3] | Potency [4]

O=C1CSC(c2cccc(Cl)c2Cl)N1c1ccccn1 (stereo unspecified)
inactive: Potency [1] | activation [2] 6.45% [at 17.1 µM, percent relative to cAMP agonist control] | Potency [3] | activity change, negative = inhibition [4] -6.53% [at 30.8 µM]

COc1ccc(OC)c(NC(=O)CSc2nc(O)cc(=O)n2CC(C)C)c1
inactive: Potency [1] | Potency [2] | Potency [3] | Potency [4]

O=C(Nc1ccccc1C(=O)O)c1cccc(NC(=O)c2ccc(Br)o2)c1
inactive: Potency [1] | Potency [2] | Potency [3] | Potency [4]

COc1ccc(CC(=O)NCc2ccc3c(c2)CCN3C(=O)c2ccc(Cl)cc2)cc1OC
inactive: Potency [1] | Potency [2] | Potency [3] | Potency [4]
